Reference: PubChem BioAssay (NCATS)
Inconclusive results are not listed. Values without a mark were called inactive. Calls of active or inactive are those of the source. The call rests on the fitted dose curve; in most records, active means well fitted cell-killing curve with a large enough effect; inconclusive means small, poorly fitted or top-dose-only effect; inactive means no such curve, though single readings can be large or run the other way.

assay: qHTS of pediatric cancer cell lines to identify multiple opportunities for drug repurposing: Primary screen for SJ-GBM2 cells (AID 1347091); settings: SJ-GBM2 viability, CellTiter-Glo luminescence, 48 h; series mostly up to 46 µM; activity change, negative = cytotoxic: at the top concentration;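 on activity change, negative = cytotoxic: plate controls were DMSO neutral control for no effect and bortezomib for full effect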
How it was run: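 Eight- or eleven-point concentration series, 48 h treatment at 37 degrees C in growth media; readout CellTiter-Glo luminescence. Potency and efficacy were taken from the concentration-response curves.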
Potency means the concentration at half of the fitted maximal effect.

Compound	activity change, negative = cytotoxic [%]	Potency
Cc1cc(C(=O)NOCCO)c(Nc2ccc(I)cc2F)n(C)c1=O	14.4	
O=C(Nc1nnc(-c2ccco2)o1)c1cc(-c2ccccc2)nc2ccccc12		7.43 µM (active)
OCC(O)C(O)C(O)CO (stereo not given)	-8.97	
Nc1nc(=O)n([C@H]2C[C@H](O)[C@@H](CO)O2)cc1F	19.4	
Cc1cnc(Nc2ccc(CN3CCOCC3)cc2)nc1Nc1cccc(S(=O)(=O)NC(C)(C)C)c1		2.96 µM (active)
CC(C)c1cc(C(C)C)c(CC(=O)NS(=O)(=O)Oc2c(C(C)C)cccc2C(C)C)c(C(C)C)c1		11.8 µM (active)
C[C@H](NC(=O)C(C#N)=Cc1cccc(Br)n1)c1ccccc1		2.96 µM (active)
COC(=O)[C@@H]1[C@H]2C[C@@H]3c4[nH]c5ccccc5c4CCN3C[C@@H]2CC[C@@H]1O	8.45	
C=C(C)[C@@H]1CC[C@]2(C(=O)O)CC[C@]3(C)[C@H](CC[C@@H]4[C@@]5(C)CC[C@H](O)C(C)(C)[C@@H]5CC[C@]43C)[C@@H]12		18.7 µM (active)
CC(C)C[C@H](NC(=O)[C@@H](NC(=O)c1cccc(-c2ccccc2)n1)[C@@H](C)O)B(O)O		0.0418 µM (active)
C[N+](C)([O-])CCNc1ccc(NCC[N+](C)(C)[O-])c2c1C(=O)c1c(O)ccc(O)c1C2=O	-9.29	
CCN(C(=O)c1c(O)c2c(Cl)cccc2n(C)c1=O)c1ccccc1	25	
CC(C)(O)CC[C@@H](O)[C@](C)(O)[C@H]1CC[C@@]2(O)C3=CC(=O)[C@@H]4C[C@@H](O)[C@@H](O)C[C@]4(C)[C@@H]3CC[C@]12C	-2.14	
CCCCOc1ccc(C(=O)Nc2ccc(F)cc2F)cc1	-9.34	
CCOc1cc2c(c(F)c1OCC)C(=N)N(CC(=O)c1cc(N3CCOCC3)c(OC)c(C(C)(C)C)c1)C2		23.5 µM (active)
CC[C@H]1OC(=O)[C@H](C)[C@@H](O[C@H]2C[C@@](C)(OC)[C@@H](O)[C@H](C)O2)[C@H](C)[C@@H](O[C@@H]2O[C@@H](C)C[C@H](N(C)C)[C@@H]2O)[C@](C)(O)C[C@@H](C)C(=O)[C@H](C)[C@@H](O)[C@]1(C)O	14.5	
CC(Cc1ccc(O)c(O)c1)(NN)C(=O)O (stereo not given)	3.21	
CCNC(=O)c1cc2c(-c3cc(OCCN4CCCC4)c(Cl)cc3Cl)nc(N)nc2s1		2.09 µM (active)

Compound	activity change, negative = cytotoxic [%]	Potency
Cc1ccc2nc(NCCN)c3ncc(C)n3c2c1		11.8 µM (active)
CC(=O)O[C@H]1C[C@@H]2CC[C@H]3[C@H]4C[C@H]([N+]5(C)CCCCC5)[C@@H](OC(C)=O)[C@@]4(C)CC[C@@H]3[C@@]2(C)C[C@H]1N1CCCCC1	22.1	
CC(C)(O)[C@H]1CC[C@@](C)([C@H]2[C@@H](O)C[C@@]3(C)[C@@H]4C[C@H](O[C@@H]5O[C@H](CO)[C@@H](O)[C@H](O)[C@@H]5O)[C@H]5C(C)(C)[C@@H](O[C@@H]6OC[C@@H](O)[C@H](O)[C@@H]6O)CC[C@@]56C[C@@]46CC[C@]23C)O1	21.9	
O=C(Nc1ccc(Oc2ccnc3[nH]ccc23)c(F)c1)c1cccn(-c2ccc(F)cc2)c1=O		16.6 µM (active)
CC(C(C)N1CC(=O)NC(=O)C1)N1CC(=O)NC(=O)C1 (stereo not given)		0.743 µM (active)
CC(=O)OC[C@@H]1O[C@@H](n2ccc(=O)[nH]c2=O)[C@H](OC(C)=O)[C@H]1OC(C)=O	1.61	
CC(=CC(=O)Nc1ccccc1C(=O)O)c1ccc2ccccc2c1	-3.29	
Cc1cnc(NC(=O)Nc2cc(Br)c(C)cc2OC[C@@H]2CNCCO2)cn1		1.18 µM (active)
Cn1cnc2c(F)c(Nc3ccc(Br)cc3F)c(C(=O)NOCCO)cc21	13.5	
C[C@H](NC(=O)[C@@H](O)c1cc(F)cc(F)c1)C(=O)N[C@@H]1C(=O)N(C)c2ccccc2-c2ccccc21	-1.28	
O=S(=O)(O)CCSSCCS(=O)(=O)O	15.5	
CON=C(C(=O)N[C@@H]1C(=O)N2C(C(=O)O)=C(CSC(=O)c3ccco3)CS[C@H]12)c1csc(N)n1	19.4	
C[C@@]12C[C@@]3(O)O[C@@H](O1)[C@]1(COC(=O)c4ccccc4)[C@@H]3C[C@@]12O[C@@H]1O[C@H](CO)[C@@H](O)[C@H](O)[C@@H]1O	6.3	
CC(=O)C1=C(O)C=C2Oc3c(C(C)=O)c(O)c(C)c(O)c3C2(C)C1=O (stereo not given)		2.35 µM (active)
Nc1ncn([C@@H]2O[C@H](CO)[C@@H](O)[C@@H]2O)c(=O)n1		7.43 µM (active)
C[C@]12C=CC(=O)N[C@@H]1CC[C@H]1[C@H]3CC[C@@H](C(=O)Nc4cc(C(F)(F)F)ccc4C(F)(F)F)[C@@]3(C)CC[C@@H]12		14.8 µM (active)
CC(=O)O[C@@]12CO[C@H]1C[C@H](O)[C@@]1(C)C(=O)[C@H](O)C3=C(C)[C@@H](OC(=O)C(O)[C@@H](NC(=O)OC(C)(C)C)c4ccccc4)C[C@@](O)([C@@H](OC(=O)c4ccccc4)[C@@H]21)C3(C)C (stereo not given in full)		23.5 µM (active)
